Results on eleven molecules are retold here after PubChem BioAssay (NCI).

Test systems include NCI-H23 lung; NCI-H226 lung; NCI-H322M lung; HOP-62 NSCLC; NCI-H460 lung; HOP-92 NSCLC; NCI-H522 lung; A549/ATCC NSCLC; 786-0 renal; COLO 205 colon.
Common to all, as to assay: NCI-60 one-dose screen, 48 h (100 = growth as untreated, 0 = no growth, -100 = all killed)
What all share (details): 10 µM unless noted

Compounds without any hit were thinned out: in the full panel of roughly 83,000, 20% have a hit.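 Each cell line was grown in a 96-well plate and treated with one concentration of compound for 48 hours. Values below 10 were considered active.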 Unmarked numbers belong to inactive results. Active and inactive are the calls of the source.

On to `CC(C)C[C@H](NC(=O)CNC(=O)C[C@H]1O[C@@H]2OC3(C)CC[C@H]4[C@H](C)CC[C@@H]([C@H]1C)[C@@]24O3)B(O)O`, for which the growth is -37.1% (active) in the assay with NCI-H23 lung; -36.2% (active) with NCI-H226 lung; 54.4% in the assay on NCI-H322M lung; -3.39% (active) with HOP-62 NSCLC; 9.47% (active) in the assay on NCI-H460 lung; -18.8% (active) in the assay with HOP-92 NSCLC. Further, the growth in the assay with NCI-H522 lung was -74.3% (active); with A549/ATCC NSCLC it was 27.9%; with 786-0 renal, 16%; in the assay with COLO 205 colon, 29.5%.

Turning to `CCc1ccc(SC2c3cc(OC)ccc3Oc3nc(N)c(C#N)c(N)c32)cc1` (stereo not given), the growth with NCI-H23 lung was -5.83% (active); in the assay with NCI-H226 lung it was -6.69% (active); with NCI-H322M lung, -48% (active); with HOP-62 NSCLC, 1.33% (active); in the assay with NCI-H460 lung, 3.96% (active); with HOP-92 NSCLC, -38.5% (active). The growth with NCI-H522 lung is -8.76% (active); with A549/ATCC NSCLC, -41.2% (active); in the assay with 786-0 renal, -54.6% (active); with COLO 205 colon, -68.9% (active).

On to `CCCCCCCCc1cccc(CC(=O)Nc2ccc(C)cc2C(=O)O)c1`, for which the growth in the assay with NCI-H23 lung was 59.3% [25 µM]; in the assay on NCI-H226 lung, 65.3% [25 µM]; in the assay on NCI-H322M lung, 62.7% [25 µM]; in the assay with HOP-62 NSCLC it was 54.8% [25 µM]; in the assay on NCI-H460 lung, 20.4% [25 µM]; in the assay with HOP-92 NSCLC, 83.8% [25 µM]. Moreover, the growth in the assay on NCI-H522 lung is 38.7% [25 µM]; in the assay on A549/ATCC NSCLC it was 31.4% [25 µM]; with 786-0 renal, 34.1% [25 µM]; in the assay with COLO 205 colon, 59.1% [25 µM].

With `CC1=C(C(=O)Nc2ccccc2)C(c2cccc3ccccc23)n2c(nc3ccccc32)N1` (stereo not given), the growth was 76.7% in the assay with NCI-H23 lung; -39.8% (active) in the assay on NCI-H226 lung; 44% in the assay with NCI-H322M lung; -61.9% (active) in the assay on HOP-62 NSCLC; 27.6% in the assay with NCI-H460 lung; 1.76% (active) in the assay with HOP-92 NSCLC. Moreover, the growth was 63.6% with NCI-H522 lung, 28.2% with A549/ATCC NSCLC, 6.29% (active) in the assay on 786-0 renal and 95.2% in the assay on COLO 205 colon.

As for `CC1=C(C)C(=O)C(N2CCSCC2)=CC1=O`, the growth with NCI-H23 lung was 93.9%; with NCI-H226 lung, 88.7%; with NCI-H322M lung, 96.9%; in the assay with HOP-62 NSCLC, 99.1%; in the assay with NCI-H460 lung it was 105%; in the assay on HOP-92 NSCLC, 89.5%. The growth with NCI-H522 lung is 94.3%; in the assay on A549/ATCC NSCLC, 99.3%; with 786-0 renal, 99.4%; with COLO 205 colon, 121%.

Turning to `Cn1ncc2c(N)nc(Oc3ccccc3-c3ccccc3)nc21`, the growth with NCI-H23 lung was 29.6%; in the assay with NCI-H226 lung it was 45.2%; in the assay with NCI-H322M lung it was 72.2%; in the assay on HOP-62 NSCLC, 57.9%; with NCI-H460 lung, 14.5%; with HOP-92 NSCLC, 62.4%. The growth in the assay on NCI-H522 lung is 22.2%; with A549/ATCC NSCLC it was 55.9%; in the assay with 786-0 renal it was 52.6%; in the assay with COLO 205 colon, 33.9%.

Turning to `S=C(Nc1ccccc1)Nc1ccc(OCc2nc3ccc(Cl)cc3[nH]2)cc1`, the growth in the assay on NCI-H23 lung is 88%; in the assay on NCI-H226 lung, 97.5%; in the assay on NCI-H322M lung, 89.5%; in the assay with HOP-62 NSCLC, 90.4%; in the assay with NCI-H460 lung it was 88.2%; in the assay with HOP-92 NSCLC, 115%. The growth is 61.1% in the assay on NCI-H522 lung, 88.2% with A549/ATCC NSCLC, 94.5% in the assay on 786-0 renal and 114% with COLO 205 colon.

As for `COc1cc(/C=N/NC(=O)c2ccc(OCc3nc4ccc(Cl)cc4[nH]3)cc2)cc(OC)c1OC`, the growth with NCI-H23 lung is 34.7%; in the assay on NCI-H226 lung, 35.5%; with NCI-H322M lung it was 55.1%; with HOP-62 NSCLC it was 64.2%; in the assay with NCI-H460 lung, 44.7%; with HOP-92 NSCLC, 118%. In addition, the growth was 26.2% with NCI-H522 lung, 59.2% in the assay with A549/ATCC NSCLC, 29.3% with 786-0 renal and 29.3% in the assay with COLO 205 colon.

With `COc1cc(C2C(C(=O)OCc3ccccc3)=C(C)Nc3nc4ccccc4n32)cc(OC)c1OC` (stereo not given), the growth was 45.8% in the assay with NCI-H23 lung; -37.3% (active) with NCI-H226 lung; 40.9% in the assay with NCI-H322M lung; 31.1% with HOP-62 NSCLC; 16% in the assay with NCI-H460 lung; -0.272% (active) in the assay on HOP-92 NSCLC. The growth in the assay on NCI-H522 lung is -7% (active); with A549/ATCC NSCLC it was 34.9%; in the assay with 786-0 renal, -66.1% (active); with COLO 205 colon, 52.5%.

As to `COc1ccc(N=Nc2c(N)nn3c(-c4ccc(OC)c(OC)c4)ccnc23)cc1`, the growth with NCI-H23 lung was 72.8%; in the assay with NCI-H226 lung, 94.8%; in the assay with NCI-H322M lung, 88.5%; in the assay with HOP-62 NSCLC, 21.5%; in the assay on NCI-H460 lung, 85.2%; in the assay on HOP-92 NSCLC, 67.6%. For the same molecule, the growth was 78.7% in the assay with NCI-H522 lung, 74% in the assay with A549/ATCC NSCLC, 76.2% with 786-0 renal and 103% in the assay with COLO 205 colon.

For the molecule `CC[C@]12C=CCN3CC[C@@]4(c5ccc(OC)cc5N(C)[C@H]4[C@@](O)(C(=O)OC)[C@@H]1OC(=O)CCCC[P+](c1ccc(F)cc1)(c1ccc(F)cc1)c1ccc(F)cc1)[C@@H]32`, the growth was 23.6% with NCI-H23 lung; 38% in the assay with NCI-H226 lung; 52.9% with NCI-H322M lung; 50.9% in the assay on HOP-62 NSCLC; 20.3% with NCI-H460 lung; -12.2% (active) with HOP-92 NSCLC. Besides, the growth with NCI-H522 lung is -11.6% (active); with A549/ATCC NSCLC it was 37.5%; with 786-0 renal, 87.1%; in the assay with COLO 205 colon it was -43.4% (active).
